Experimental data from PubChem BioAssay.
Calls of active or inactive are those of the source.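 How the source made its calls, unless noted: active means inhibition of the reporter signal at or above 50%; inactive means inhibition below 50%.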

Key:
[1] = inhibitors of TNFa-induced NFkB p65 translocation, primary screen, imaging, HUVEC, MLSMR starter and 10KST1 sets (AID 438;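 active means inhibition above 20% together with a positive visual image hit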;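 further: compound added about 3h40 before a 20 min TNFalpha stimulation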;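 on inhibition: signal is the nuclear over cytoplasmic p65 intensity ratio per well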); conditions: HUVEC TNFa-induced p65 nuclear translocation; cell count: measured here: nuclei count (cytotoxicity indicator), at 2.08 µM; inhibition: at 2 µM, stronger effect = higher value, 0% TNFa-plus-vehicle, 100% no-TNFa wells
[2] = inhibitors of mutant huntingtin aggregation, primary screen, imaging, exon1htt(103Q)mCFP cells, high-content imaging (AID 483;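 active means visual image review flags a hit and inhibition of aggregation exceeds 20%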;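 further: compound exposure lasted 3 days before fixation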;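 on nuclei count: percent of the per-plate median nuclei count of sample wells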); conditions: exon1htt(103Q)mCFP cell line, aggregate imaging, at 2 µM; inhibition of aggregation: stronger effect = higher value; nuclei count: measured here: cell count, toxicity
[3] = inhibitors of E-selectin induction by TNFa, primary screen, imaging, HUVEC, immunofluorescence, MLSMR starter and 10KST1 sets (AID 487;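 active means visually confirmed hit in the image check and inhibition above 20%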;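 on inhibition: signal is fraction of cell area covered by stained E-selectin grains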;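 on nuclei count: 100% = median nuclei count of all wells on the same plate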); conditions: HUVEC TNFalpha-induced E-selectin immunofluorescence imaging, at 2 µM; inhibition: stronger effect = higher value; nuclei count: measured here: cell number, toxicity
[4] = molecular target: Voltage-gated potassium channel subunit beta-2 (Rattus norvegicus) (UniProt P62483); experiment: KvBeta enzyme negative modulators, primary screen, biochemical, NADPH fluorescence (AID 622;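 active means fluorescence slope higher than the sample average by over 3 SD, cut at about -0.22 in these data, passing the limit was not always enough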;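 further: slope of raw intensity against log time taken from 70 to 1610 s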); conditions: recombinant KvBeta, 4-cyanobenzaldehyde reduction, at 10 µM, stronger effect = higher value
[5] = molecular target: Voltage-gated potassium channel subunit beta-2 (Rattus norvegicus) (UniProt P62483); experiment: KvBeta positive modulators, primary screen, biochemical, NADPH fluorescence (AID 623;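 active means NADPH fluorescence slope more negative than the mean of all samples by about 3 SD, 99.7% confidence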;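 further: fluorescence intensity change per second fitted from 20 to 320 s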); conditions: Recombinant KvBeta, NADPH fluorescence decrease slope, 10 min; at 10 µM; stronger effect = lower value
[6] = molecular target: Alpha-2C adrenergic receptor (Homo sapiens) (UniProt P18825); experiment: modulators of alpha2C/GIRK thallium flux, primary screen, cell-based, HEK293 alpha2C/GIRK1/2 (AID 624;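 active means fluorescence slope after compound addition differing from the mean of all screened samples at 99.7% confidence, in either direction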;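 further: slope of fluorescence ratio to pre-addition baseline per second over 15 to 24 s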); conditions: thallium flux BTC fluorescence, at 10 µM, actives lie on both sides
[7] = inhibitors of Sendai virus-induced IRF3 signaling, primary screen, TLR/RLR signaling modifier project, cell-based, Sendai virus stimulus, luciferase, 10K MLSCN set (AID 602276;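 active means inhibition at or above 50% at 10 µM; inactive means inhibition below 50%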;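 further: firefly luciferase from ISG56 promoter only with Renilla not read in this screen; 0% = Sendai virus plus DMSO and 100% = medium plus DMSO without virus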); conditions: HEK293 RL24 IRF3 luciferase reporter, at 10 µM, stronger effect = higher value
[8] = inhibitors of poly I:C-induced TLR3 signaling, primary screen, cell-based, poly I:C stimulus, luciferase, 10K MLSCN set (AID 602277); conditions: HEK293-TLR3 RL24 IRF3 luciferase reporter, at 10 µM, stronger effect = higher value

Alpha-2C adrenergic receptor (Homo sapiens), sequence (P18825 whole entry, looked up): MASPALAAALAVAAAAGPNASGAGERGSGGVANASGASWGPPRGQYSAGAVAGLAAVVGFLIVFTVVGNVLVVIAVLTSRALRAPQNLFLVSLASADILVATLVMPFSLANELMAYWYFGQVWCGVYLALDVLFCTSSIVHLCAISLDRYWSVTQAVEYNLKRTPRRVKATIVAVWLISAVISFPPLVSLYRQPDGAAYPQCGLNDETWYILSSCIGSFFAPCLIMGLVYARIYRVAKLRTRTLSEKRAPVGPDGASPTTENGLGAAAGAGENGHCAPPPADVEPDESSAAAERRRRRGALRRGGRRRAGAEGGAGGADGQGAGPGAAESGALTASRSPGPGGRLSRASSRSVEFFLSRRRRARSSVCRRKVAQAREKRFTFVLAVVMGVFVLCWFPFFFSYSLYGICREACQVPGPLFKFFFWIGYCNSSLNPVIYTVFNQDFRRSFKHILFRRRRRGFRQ
Voltage-gated potassium channel subunit beta-2 (Rattus norvegicus), sequence (P62483 whole entry, looked up): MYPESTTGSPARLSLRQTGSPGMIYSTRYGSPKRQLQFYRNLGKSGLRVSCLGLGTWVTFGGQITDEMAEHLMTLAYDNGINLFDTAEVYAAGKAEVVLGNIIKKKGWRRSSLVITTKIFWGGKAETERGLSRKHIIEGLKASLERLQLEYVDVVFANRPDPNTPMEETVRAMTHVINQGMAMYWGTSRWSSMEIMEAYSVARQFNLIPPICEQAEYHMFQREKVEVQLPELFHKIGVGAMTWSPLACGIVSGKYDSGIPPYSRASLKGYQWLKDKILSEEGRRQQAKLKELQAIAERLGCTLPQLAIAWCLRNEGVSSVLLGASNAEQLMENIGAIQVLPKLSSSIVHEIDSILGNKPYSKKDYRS

| SMILES | cell count [1] | inhibition [1] | inhibition of aggregation [2] | nuclei count [2] [%] | inhibition [3] | nuclei count [3] [%] | fluorescence slope [4] | NADPH fluorescence slope [5] | slope [6] | inhibition [7] | inhibition [8] |
| --- | --- | --- | --- | --- | --- | --- | --- | --- | --- | --- | --- |
| Cc1cc(NC(=O)CSc2nccn2-c2ccc(Cl)cc2)no1 | 505 | 4.2% (inactive) | -6.1% (inactive) | 106 | -65.5% (inactive) | 120 | -0.554 (inactive) | -8.5e-06 (inactive) | 0.00588 (inactive) | -5.68% (inactive) | -15.6% (inactive) |
| Cc1ccc(S(=O)(=O)N2CCN(C(=O)CN3CCOCC3)C2C(C)C)cc1 (centres undefined) | 309 | -5% (inactive) | -6.9% (inactive) | 105 | -99.4% (inactive) | 105 | -0.621 (inactive) | 6.8e-06 (inactive) | 0.0064 (inactive) | 4.53% (inactive) | 12.9% (inactive) |
| CC1=Nn2c(nnc2-c2cc(-c3ccccc3)n[nH]2)SC1 | 574 | -3.3% (inactive) | -6.6% (inactive) | 81.3 | 32.4% (inactive) | 87.4 | -0.617 (inactive) | -1.7e-05 (inactive) | 0.00561 (inactive) | 18.2% (inactive) | 32.9% (inactive) |
| CC1CCN(S(=O)(=O)c2ccc(Br)s2)CC1 | 437 | 13% (inactive) | -1.9% (inactive) | 102 | -79.2% (inactive) | 108 | -0.489 (inactive) | 2.6e-05 (inactive) | 0.00656 (inactive) | 8.6% (inactive) | 20.9% (inactive) |
| Cc1cc(NC(=O)CCCC(=O)Nc2ccc(F)cc2)no1 | 423 | -10.5% (inactive) | 13.2% (inactive) | 72.2 | -43% (inactive) | 107 | -0.477 (inactive) | 9.1e-07 (inactive) | 0.0057 (inactive) | 5.46% (inactive) | 34.4% (inactive) |
| O=C(NCc1ccco1)c1c2c(nc3ccccc13)CCC2 | 301 | -1.7% (inactive) | 11.3% (inactive) | 87.3 | -7.8% (inactive) | 83.7 | -0.494 (inactive) | -5.2e-05 (inactive) | 0.00639 (inactive) | 5.99% (inactive) | 7.89% (inactive) |
| O=S(=O)(c1ccc2c(c1)OCCO2)N1CCC(n2nnc3cc(F)ccc32)CC1 | 577 | -9.9% (inactive) | 1.5% (inactive) | 78 | -24.6% (inactive) | 103 | -0.5 (inactive) | -3e-05 (inactive) | 0.00521 (inactive) | 17.3% (inactive) | 17.7% (inactive) |
| CCc1nnc(NC(=O)c2ccc(S(=O)(=O)NCC(C)C)cc2)s1 | 494 | -4.1% (inactive) | -18.5% (inactive) | 100 | -73.7% (inactive) | 210 | -0.491 (inactive) | -3.9e-05 (inactive) | 0.00682 (inactive) | -15.9% (inactive) | -61.5% (inactive) |
| O=C(Cn1cnc2ccccc2c1=O)NCCC(=O)N1CCN(Cc2ccccc2)CC1 | 451 | -3.8% (inactive) | 31.1% (inactive) | 80.5 | -0.7% (inactive) | 112 | -0.416 (inactive) | -9.6e-05 (inactive) | 0.00528 (inactive) | 12.1% (inactive) | 24.7% (inactive) |
| CCn1c(SCC(=O)c2ccc(Cl)cc2)nnc1-c1ccoc1C | 352 | 0.2% (inactive) | -24% (inactive) | 110 | -69.1% (inactive) | 108 | -0.503 (inactive) | -6.2e-05 (inactive) | 0.00727 (inactive) | 3.62% (inactive) | 5.26% (inactive) |
| Cc1cc(C)nc(N2CCC(C(=O)Nc3ccc4c(c3)CCC4)CC2)n1 | 338 | 6.3% (inactive) | 17.6% (inactive) | 92 | -103% (inactive) | 120 | -0.405 (inactive) | -6.3e-05 (inactive) | 0.00372 (inactive) | 5.67% (inactive) | 24.8% (inactive) |
| Cc1nnc(SC(=O)N2c3ccccc3Sc3ccccc32)s1 | 348 | 12% (inactive) | 39.8% (active) | 99.9 | 27.8% (inactive) | 107 | -0.31 (inactive) | -1.7e-05 (inactive) | 0.00696 (inactive) | 5.05% (inactive) | 65.9% (active) |
| COc1ccc(C2=CC(=O)OC3(CCCCC3)O2)cc1 | 390 | -5.3% (inactive) | -4.6% (inactive) | 99.3 | -152% (inactive) | 115 | -0.475 (inactive) | -8.9e-05 (inactive) | 0.0046 (inactive) | 13% (inactive) | 22.7% (inactive) |
| CCn1cc(C(=O)OCc2ccc(F)cc2)c(=O)c2ccc(C)nc21 | 360 | 0.4% (inactive) | -17.1% (inactive) | 102 | -16.9% (inactive) | 98 | -0.428 (inactive) | -2.4e-05 (inactive) | 0.00561 (inactive) | 11.6% (inactive) | -3.06% (inactive) |
